Among all 1,300 compounds or so, about 360 (28%) were called active.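 Rule for the calls: active = average inhibition of at least 50%, with Z-scores no higher than 3 in both the phospho-tyrosine peptide and fluorescence counterscreens; inactive = the rest.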 Only a selection was taken, and actives are over-represented in it overall.
How the values were obtained:
[1] = retest of Hck:Nef kinase inhibitor hits, confirmation, biochemical, Z-Lyte FRET, 384-well, p-Tyr peptide counterscreen (AID 463188); conditions: Recombinant Hck-YEEI:Nef, Z-Lyte FRET kinase assay; measured here: p-Tyr peptide counterscreen; at 10 µM
[2] = molecular target: Tyrosine-protein kinase HCK (Homo sapiens) (UniProt P08631); test: as above; conditions: Recombinant Hck-YEEI:Nef, Z-Lyte FRET kinase assay; at 10 µM; stronger effect = higher value
Sequence of Tyrosine-protein kinase HCK (Homo sapiens) (P08631 whole entry, looked up): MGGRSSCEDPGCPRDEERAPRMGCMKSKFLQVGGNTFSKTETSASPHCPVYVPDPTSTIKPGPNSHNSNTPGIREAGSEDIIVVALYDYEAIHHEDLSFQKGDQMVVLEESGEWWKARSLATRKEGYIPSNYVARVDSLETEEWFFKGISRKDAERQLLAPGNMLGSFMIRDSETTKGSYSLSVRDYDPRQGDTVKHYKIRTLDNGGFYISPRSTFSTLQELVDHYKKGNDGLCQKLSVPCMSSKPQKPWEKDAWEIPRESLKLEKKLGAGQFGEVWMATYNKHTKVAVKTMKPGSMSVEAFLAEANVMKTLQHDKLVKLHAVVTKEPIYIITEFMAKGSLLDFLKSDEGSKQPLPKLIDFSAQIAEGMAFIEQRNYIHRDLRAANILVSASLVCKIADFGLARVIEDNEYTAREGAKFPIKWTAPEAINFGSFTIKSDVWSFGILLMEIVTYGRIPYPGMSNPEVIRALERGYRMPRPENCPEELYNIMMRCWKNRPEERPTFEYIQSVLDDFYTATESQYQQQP

SMILES | z-score [1] | inhibition [2]
O=C1NC(=O)N(Cc2ccco2)C(=O)/C1=C\c1ccc(-c2ccc(F)cc2)o1 | 0.915 | 68.2% (active)
COc1cc(Cn2c(N)c(C(=O)NCc3ccco3)c3nc4ccccc4nc32)cc(OC)c1OC | 25.8 | 46.4% (inactive)
